Source: PubChem BioAssay (several laboratories)
IEC-6 tox – IEC-6 cytotoxicity, counter-screen for KLF5 inhibitors | inhibition, % at 5 µM | AID 1825 | luminescence viability | 290,000 tested, 0.78% active;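 note: 0% = plate median of test compound wells and 100% = cytotoxic reference compound wells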
aSyn 5UTR inh – 5' untranslated region of α-synuclein, MLPCN primary screen | AID 1813 | alpha-synuclein 5'UTR reporter, inhibitor activity | 300,000 tested, 0.82% active | inhibition, % (tested at 7.5 µM); in the data active = inhibition above about 60%;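 note: H4 neuroglioblastoma cells stably carrying SNCA 5'UTR luciferase fusion; 0% = DMSO wells and 100% = positive control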
KLF5 inh – inhibitors of KLF5 expression | 290,000 tested, 0.23% active | AID 1700 | inhibition, % at 5 µM | DLD-1 KLF5 promoter-luciferase reporter, luminescence;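 active = inhibition above a per-plate limit of that plate's mean compound inhibition plus 3 SD, cut at about 60% in these data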;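 note: 0% = DMSO wells and 100% = LY294002 at 200 µM; higher means less KLF5 promoter-driven luciferase light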
APP 5UTR inh – APP translation inhibition; inhibition, % at 2 µM; 190,000 tested, 0.82% active; SH-SY5Y APP 5'UTR-luciferase reporter, luminescence;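 active = inhibition above a set limit, derived from the sample mean plus 3 SD, cut at about 45% in these data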
BaF3 parental – reduces parental Ba/F3 cell viability, JAK2V617F counter-screen; CellTiter-Glo ATP luminescence; inhibition, % at 5.6 µM; 220,000 tested, 1.1% active; AID 1486;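 active = inhibition above a per-campaign cutoff, the mean inhibition of all tested compounds plus 3 SD, cut at about 27% in these data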;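 note: 0% = DMSO wells and 100% = JAK Inhibitor I control wells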
Ba/F3 V617F tox – loss of viability in JAK2V617F-driven Ba/F3 cells; Ba/F3 EpoR-JAK2V617F viability, ATP luminescence; inhibition, % at 5.6 µM; 220,000 tested, 1.1% active; AID 1446;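 active = inhibition above the campaign mean plus 3 SD over all tested compounds, cut at about 24% in these data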;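 note: cytokine-independent growth of Ba/F3 cells driven by EpoR plus mutant JAK2; 0% = DMSO-treated cells and 100% = JAK inhibitor I control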
IEC-6 tox confirm – confirmation of cytotoxic compounds in rat IEC-6 intestinal epithelial cells; 1,900 tested, 63% active; inhibition, % at 5 µM; AID 1907; IEC-6 rat intestinal epithelial viability, luminescence; shares compounds with IEC-6 tox;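 note: 0% = vehicle and 100% = reference cytotoxic drug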
* hit, by the source's call; x = no result given. Most compounds without a hit are left out; they make up all but 2.2% or so of the library. Cut-off read from the data, not from the text of the source, unless noted: active = inhibition above about 22%; inactive = the rest.

SMILES	IEC-6 tox	aSyn 5UTR inh	KLF5 inh	APP 5UTR inh	BaF3 parental	Ba/F3 V617F tox	IEC-6 tox confirm
O=C(N/N=C/c1ccccc1O)C(=O)N1CCCCCC1	2	12	6	x	x	x	x
COc1ccc(NS(=O)(=O)c2cccc(NC(=O)c3ccc(Cl)nc3)c2)cc1	33*	-2	12	10	78*	63*	18
Cc1ccc[n+](CC2OCc3ccccc3CO2)c1	0	3	-9	2	5	1	x
COc1cc(NC(=O)c2cc(S(=O)(=O)N3CCc4ccccc43)cn2C)cc(OC)c1OC	7	14	5	x	x	x	x
Cc1cccc(C)c1OCC(=O)NNC(=S)NC(=O)C1CC1	29*	7	32	x	x	x	2
CC(=O)N(/N=C/c1ccc([N+](=O)[O-])o1)c1nc2ccccc2c(=O)n1-c1ccccc1	55*	-61	14	x	4	5	8
CCN(c1cc(C)cc(C)c1)S(=O)(=O)c1nnc(NC(=O)C(C)C)s1	-1	23	-8	x	x	x	x
Cc1ccc(OCC(=O)NCC(=O)Nc2ccc(F)cc2)c([N+](=O)[O-])n1	0	16	12	-3	-1	-1	x
CC(=O)N1CCc2c(sc(NC(=O)c3ccc([N+](=O)[O-])o3)c2C#N)C1	61*	-5	-5	62*	32*	17	63*
O=C1C(=O)N(C/C=C/c2ccccc2)c2ccccc21	89*	-40	5	x	x	x	65*
C/C(=N\NC(=O)c1cc(C2CC2)nc2ccccc12)c1ccc(O)cc1O	51*	74*	61	x	x	x	43*
Cc1ccccc1NC(=O)c1ccc([N+](=O)[O-])o1	20	-48	-53	-2	-2	-3	x
CC(=O)c1ccc(NC(=S)Nc2cccc3ccccc23)cc1	63*	-47	-70	x	x	x	6
Cc1ccc2[nH]c3c(c2c1)CCCC3NC(=O)CCl (configuration not stated)	56*	15	43	x	x	x	60*
Cn1ccnc1CN1CCCCC1C(=O)Nc1ccc(Oc2cccnc2)cc1 (configuration not stated)	27*	-77	15	x	x	x	3
CC(C)N1CCc2c(sc(NC(=O)c3nc4ccccc4s3)c2C(N)=O)C1	9	-58	-3	-7	4	4	x
CCOC(=O)c1c(C)noc1-c1ccco1	-1	0	-10	x	2	0	x
COc1ccc(/C=C/C(=O)O)cc1S(=O)(=O)NCc1ccco1	-2	-10	-2	x	-1	-5	x
Cc1occc1C(=O)N/N=C/c1ccc(-c2ccccc2)cc1	28*	-29	-15	x	x	x	31*
CCOC(=O)N1CCN(S(=O)(=O)c2ccc3c(c2)SCC(=O)N3)CC1	2	9	18	-7	3	1	x
COc1ccc(CC(=O)NCc2ccccc2)cc1	50*	-154	45	x	x	x	37*
N#Cc1cc(-c2ccccc2)nnc1Oc1ccccc1Cl	-6	7	-11	-6	4	-2	x
CCN1CCS/C1=C\C=C\C1=[N+](CC)CCS1	37*	19	5	-3	90*	101*	31*
CC(=O)Nc1cccc(NC(=O)c2ccco2)c1	-2	-16	11	-8	6	-1	x
CCn1c(=O)[nH]c2ccccc2c1=O	-6	-7	-13	7	-3	-3	x
SMILES	IEC-6 tox	aSyn 5UTR inh	KLF5 inh	APP 5UTR inh	BaF3 parental	Ba/F3 V617F tox	IEC-6 tox confirm
CC[n+]1c(/C=C/Nc2ccccc2)oc2ccc(OC)cc21	-2	-13	-11	-10	20	11	x
CCCCOc1ccc(Br)cc1/C(C)=N/NC1=NCCN1	83*	121*	32	96*	75*	80*	66*
COC(=O)c1ccc(NC(=O)CN(c2ccc(OC)cc2)S(C)(=O)=O)cc1	7	-176	-26	-20	0	-4	x
CC(c1ccccc1)C(NC(=O)OCC1c2ccccc2-c2ccccc21)C(=O)O (configuration not stated)	x	-4	x	x	x	x	x
O=C(NNC(=O)c1ccc(O)cc1O)c1ccc(-c2ccccc2)cc1	24*	-5	-5	x	x	x	1
COC(=O)CSc1cccc2c1C(=O)CC2c1ccccc1 (configuration not stated)	-2	-6	-12	x	x	x	x
COc1cccc(NC(=O)c2nnn(CC(=O)Nc3cc(C)cc(C)c3)c2N)c1	-2	20	-18	x	x	x	x
O=C(NCCN1CCOCC1)/C(=C\c1ccc(F)cc1)NC(=O)c1ccccc1	7	-1	-13	x	x	x	x
CNc1ccc(C(O)(C(F)(F)F)C(F)(F)F)cc1C(O)(C(F)(F)F)C(F)(F)F	-4	8	-21	4	1	-1	x
COc1ccc(/C=N/N(C)C2=NS(=O)(=O)c3ccccc32)cc1	6	-1	-36	x	x	x	x
COc1ccc(NC(=O)COc2ccccc2Cc2ccccc2)cc1S(N)(=O)=O	5	7	7	x	x	x	x
COc1cc(OC)cc(C(=O)NCC(=O)Nc2ccc(-c3ccccc3)cc2)c1	30*	-195	-14	x	x	x	9
CCOc1ccc(C(O)(c2ccccc2OC)C(CN2CCCC2)c2ccccc2)cc1 (configuration not stated)	8	-26	-31	x	x	x	x
Cc1ccccc1NS(=O)(=O)c1cc2c3c(c1)CC(=O)N3CCC2	2	6	-38	x	x	x	x
CC(C)(C)c1nnc(NS(C)(=O)=O)s1	0	34	-4	3	4	-3	x
C=CCN1C(=O)C(CC(=O)Nc2ccc(C)cc2)SC1=Nc1c(C)n(C)n(-c2ccccc2)c1=O (configuration not stated)	8	30	-16	x	-1	-3	x
CN(C)c1ccc(/C=C2/SC(=O)N(CCN=C3NS(=O)(=O)c4ccccc43)C2=O)cc1	-6	-66	-20	-35	4	-2	x
CSc1nsc(N/N=C/c2ccccc2)c1C#N	34*	-150	-6	-43	5	0	33*
CC(=O)/C(C#N)=C1\NC(=O)C(Cc2ccc(C)c(Cl)c2)S1 (configuration not stated)	72*	36	21	x	4	2	48*
CCC1CCCCN1CCCNC(=O)C1CCN(Cc2nc(-c3ccc(Cl)cc3)oc2C)CC1 (configuration not stated)	47*	13	-35	x	x	x	70*
O=C(O)c1ccccc1N=Cc1c(O)n(-c2nccs2)c(=O)c2ccccc12	3	-4	-15	x	2	17	x
CCOC(=O)C1CCN(S(=O)(=O)c2c(Cl)ccc3nonc23)CC1	100*	-309	60	x	x	x	41*
COc1cccc(C(=O)Oc2ccc(/C=N/Nc3ccc(C(=O)O)cc3)cc2OC)c1	2	-56	-58	x	x	x	x
O=C1C(Cl)=C(NCCN2CCOCC2)C(=O)c2ccccc21	33*	-36	-13	x	x	x	19
COCC(=O)N1CCCC(C(=O)c2ccc(-c3ccccc3)cc2)C1 (configuration not stated)	3	-20	-50	x	x	x	x
O=C(Nc1ccccc1Cl)c1ccc([N+](=O)[O-])o1	47*	-139	-24	x	x	x	21
O=C(OC1CCCCC1)c1ccc(NC(=O)c2ccco2)cc1	32*	-45	-87	-51	4	-1	23*
